# High-throughput results deposited in PubChem by several laboratories.
# Rce1 inhib – blocks yeast Ras-converting enzyme | Q03530 | yeast membranes, quenched prenylated peptide cleavage fluorescence | calls only | 0.27% of 290,000 active;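 active means fall in fluorescence gain of 50% or more versus controls, with final raw signal at or below 3038400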;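 further: plate controls were neutral control wells for no effect and wells lacking membranes for full effect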
# V-ATPase pH – yeast V-ATPase proton transport regulation by pHLuorin. S. cerevisiae, pHLuorin cytosolic pH fluorescence. response, % at 10 µM. 0.37% of 350,000 active; in the data active means response mostly above about 7.3%, no sharp cut-off; inactive means mostly below about 5.4%; further: actives read high
# NALP1 inh – inhibitors of NALP1 inflammasome in yeast | S. cerevisiae NALP1/ASC/caspase-1 growth, X-gal OD620, 72 h | inhibition, % at 10 µM | 0.61% of 280,000 active; in the data active means inhibition mostly above about 24%, no sharp cut-off; inactive means mostly below about 32%
# PERK inh – inhibitors of human PERK kinase; 0.17% of 220,000 active; inhibition, % at 5.6 µM; CHO PERK-DD fusion, SEAP luminescence translation reporter; AID 1416;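 active means inhibition above the mean inhibition of all tested compounds plus 3 SD, set separately per screening campaign, cut at about 2.9% in these data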;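 further: PERK kinase domain activated by AP20187 dimerizer at 100 nM; 0% = DMSO with dimerizer and 100% = rapamycin at 8.4 µM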
# NALP3 yeast inh – inhibitors of NALP3 inflammasome in yeast. 0.39% of 330,000 active. inhibition, % at 10 µM. Yeast reconstituted NLRP3/ASC/caspase-1, beta-gal luminescence, 24 h;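 active means inhibition of 50% or more; inactive means inhibition below 50%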;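 further: plate controls were induced DMSO wells for no effect and uninduced yeast grown without galactose for full effect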
# Yeast superoxide – caloric restriction mimetics inhibiting age-related superoxide in yeast. S. cerevisiae aged cells, superoxide DHE fluorescence; hits give low values. AID 2690. 0.18% of 330,000 active. superoxide response (% of plate mean), % at 10 µM;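 active means superoxide response under a set limit, about three screen SD below normal, cut at about 65% in these data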;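 further: yeast aged for seven days with compound at 30 °C before DHE staining; 100% = average MFI of all compound-treated wells on the plate with controls excluded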
# Active calls of the source: *; i = inactive; . = no result shown; + = active, no number. This is a sample that favours compounds with a hit; in the whole collection about 1.6% have one here.
SMILES,Rce1 inhib,V-ATPase pH,NALP1 inh,PERK inh,NALP3 yeast inh,Yeast superoxide
Cc1ccc2cc3cc(C(=O)NCCCN4CCc5ccccc5C4)oc3nc2c1,i,-1.7,46.3*,-2.0,2.3,109.8
Cn1nnc(NC(=S)NC(=O)c2ccc3ccccc3c2)n1,.,3.4,.,.,.,.
O=c1c2cc(Br)ccc2nc(-c2ccc(Cl)cc2)n1O,i,-1.2,3.6,.,.,118.3
O=C(NN=C1C2CC3CC(C2)CC1C3)c1cccs1,i,-3.3,40.9*,1.2,22.0,98.7
CC(=O)N1CC2(CC(c3ccc(Cl)cc3Cl)=NO2)CN1c1cccc(Cl)c1 (stereo unspecified),.,0.6,.,.,.,.
C[C@@H]1CCCCO[C@H](CN(C)Cc2ccc3c(c2)OCO3)[C@@H](C)CN([C@H](C)CO)C(=O)c2cc(NC(=O)c3ccccc3)ccc2O1,.,2.3,.,.,.,.
O=C(OCc1c(F)cccc1Cl)c1cnccn1,i,-1.8,33.2,0.8,-12.7,99.2
Cc1ccc(Nc2cc(=O)oc3ccccc23)c(C)c1,i,-3.4,15.3,-0.1,22.0,115.4
Cc1ccc(NC(=O)C(C)Sc2nnc3n2CCCCC3)cc1S(=O)(=O)N1CCOCC1 (stereo unspecified),.,2.4,.,.,.,.
C=C(C)C(=O)NNc1ccccc1,i,0.3,26.6*,0.4,9.0,95.2
CC(C)(C#N)Nc1ccccc1,i,-1.5,17.5*,-0.8,17.7,104.5
Clc1ccccc1CN1CCN(CCCc2ccccc2)CC1,i,4.2,21.5*,0.1,.,.
CCOc1ccc(NS(=O)(=O)c2cccs2)cc1S(=O)(=O)N1CCCC1,.,-4.5,.,.,.,.
COc1ccc(CNC(=O)CCS(=O)(=O)Cc2cccc(Cl)c2)c(OC)c1,i,14.3*,-5.2,-0.5,9.9,106.6
CN(C)CCCN1C(=O)c2cccc3cccc(c23)C1=O,+,-0.9,4.1,.,-11.0,100.5
CC(=O)Nc1ccc2nc3ccccc3nc2c1,i,-0.7,.,0.1,31.2,52.0*
O=[N+]([O-])c1cnccc1Nc1ccccc1,i,-1.0,33.4*,0.3,6.8,115.5
CCc1ccc(CCC(=O)N2CCN(S(=O)(=O)c3ccc(Br)cc3)CC2)cc1,.,-1.6,.,.,.,.
O=C(NCc1ccccc1)c1ccc(OC2CSC2)cc1,i,-1.3,34.6*,-0.5,21.8,104.6
CCOC(=O)c1ccc(NC(=O)COc2ccc(S(=O)(=O)NC(C)CC)cc2)cc1 (stereo unspecified),i,-0.6,28.3*,-0.4,13.7,116.3
C/[N+]([O-])=C\CC(=O)c1ccc(-c2ccccc2)cc1,i,0.3,28.8*,1.6,29.6,99.2
O=C(NCCc1ccc(F)cc1)C1CCC(=O)N(CC2CCCCC2)C1 (stereo unspecified),.,-3.1,.,.,.,.
Cc1ccc(-c2cc(C(=O)OC3CCOC3=O)c3ccccc3n2)c(C)c1 (stereo unspecified),i,-2.2,10.2,2.9*,10.9,89.1
Cc1ccc([C@H]2N[C@]3(CCCN(Cc4cccn4C)C3=O)[C@H]3C(=O)N(C)C(=O)[C@@H]23)cc1,.,-2.3,.,.,.,.
CC1OC(CC(=O)O)CC2=C1C(=O)c1c(O)cccc1C2=O (stereo unspecified),.,116.6*,.,.,.,.
SMILES,Rce1 inhib,V-ATPase pH,NALP1 inh,PERK inh,NALP3 yeast inh,Yeast superoxide
N=NC(=O)c1ccccc1Nc1c(O)[nH]c2ccccc12,.,2.4,.,.,.,.
O=C1CCN(CCc2ccccc2)CCN1[C@H](CSc1ccc(Br)cc1)Cc1ccccc1,i,3.9,-13.0,.,-13.4,.
C[C@@H](CO)NC(=O)c1[nH]cnc1C(=O)Nc1ccc(CNC(=O)OC(C)(C)C)cc1,.,-1.9,.,.,.,.
CN=C1SC(CC(=O)Nc2cccc(C(F)(F)F)c2)C(=O)N1C (stereo unspecified),i,-4.2,-1.6,0.7,14.5,115.3
CCc1sc(C(=O)Nc2ccc(NC(C)=O)cc2)cc1C,i,3.6,27.1,0.3,24.7,93.9
CCn1nc(C)cc1C(=O)NC1CC(C)(C)Cc2c1cnn2-c1cccc(F)c1 (stereo unspecified),+,3.2,3.7,.,23.7,97.7
CCOC(=O)c1[nH]c2ccc(F)cc2c1NC(=O)C(C)N1CCc2cc(OC)c(OC)cc2C1 (stereo unspecified),i,-4.3,31.0*,-1.3,-7.8,97.4
O=C(CC1Sc2ncnn2C1=O)Nc1ccc(Br)cc1 (stereo unspecified),i,1.5,85.0*,1.4,1.8,100.3
CC1(C)NC(=O)N(CCCCOc2cccc(C(F)(F)F)c2)C1=O,i,14.7*,15.7,-0.1,-1.5,100.4
CCCCCCN1C[C@@H](n2cc(C3CC3)nn2)[C@H](O)C[C@@H]1c1ccc(OC)cc1,.,1.2,.,.,.,.
